# Assay results as given in PubChem BioAssay AID743088 (The Scripps Research Institute Molecular Screening Center, 2013).
# Unmarked numbers belong to inactive results.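 Rule for the calls: active = binding inhibited by at least 50%, or stimulated by at least 50%, shown as inhibition of -50% or lower; inactive = the rest.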
# System: Rolipram
# Assay: radioligand displacement at 30 receptors – biochemical, Panlabs HitProfilingScreen, selectivity assay for AVPR1a antagonist project, profiling panel (AID 743088)
# Details: 30 targets, at 10 µM, stronger effect = higher value
structure (smiles),measurement,value
O=C(C1CCN(c2ccc(Cl)cn2)CC1)N(CC1CC1)c1ccc(Cl)cc1,inhibition of binding,-3%
